According to PubChem BioAssay:
Active and inactive are the calls of the source. Unless noted, no rule for the calls is given here.

Experiments:
[1] = HepG2 liver cancer cell viability effects, profiling panel, resazurin fluorescence, 24 h, PK04 Diversity Set (AID 1172); conditions: higher = more signal
[2] = basal S. cerevisiae growth modulation, no modifier, primary screen, OD600, strain BY4716, 24 h, basal condition (AID 1173); conditions: OD600, 24 h, higher = more signal, called active from +8 up or from −8 down
[3] = MM1S myeloma cell viability, profiling panel, resazurin fluorescence, basal, 24 h, PK04 Diversity Set (AID 1174); conditions: higher = more signal, called active from +8 up or from −8 down;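 also: MM1S multiple myeloma cell line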
[4] = molecular target: Dihydroorotate dehydrogenase (quinone), mitochondrial (Plasmodium falciparum (isolate 3D7)) (UniProt Q08210); experiment: PfDHODH enzyme inhibitors, primary screen, biochemical, C-terminal His tag, absorbance 600 nm (AID 1175); conditions: DCIP absorbance 600 nm, higher = more signal, called active from +8 up or from −8 down;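 also: recombinant parasite enzyme with a five histidine tag at its C terminus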
[5] = P. aeruginosa biofilm formation inhibitors, primary screen, strain PAO1, LB-PBS medium, absorbance 600 nm (AID 1176); conditions: P. aeruginosa PAO1 growth/biofilm, A600, 12 h; higher = more signal
[6] = S. cerevisiae RM11-1a growth modifiers, primary screen, strain RM11-1a, OD600, basal, 24 h (AID 1177); conditions: OD600, 24 h, higher = more signal, called active from +8 up or from −8 down;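 also: cultures grown under basal conditions with no added stressor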
[7] = E. coli acrAB mutant growth effects, primary screen, E. coli filamentation inducers, strain DRC39, OD650, 24 h (AID 1178); conditions: higher = more signal, called active from +8 up or from −8 down;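 also: growth measured as culture turbidity by optical density at 650 nm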
[8] = E. coli acrAB mutant growth effects, primary screen, E. coli filamentation inducers, strain DRC39, OD650, 48 h (AID 1179);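 also: screen aims at cell division blockers that make cells filament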; conditions: E. coli DRC39 delta-acrAB growth, higher = more signal, called active from +8 up or from −8 down
[9] = RPMI8226 myeloma cell viability, profiling panel, resazurin fluorescence, basal, 24 h, PK04 Diversity Set (AID 1180); conditions: higher = more signal;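 also: RPMI8826 multiple myeloma cell line at 5000 cells per well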
[10] = molecular target: E3 ubiquitin-protein ligase XIAP (Homo sapiens) (UniProt P98170); experiment: XIAP binders, primary screen, biophysical, small-molecule microarray, fluorescence 635 nm (AID 1181); conditions: small-molecule microarray binding, higher = more signal;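 also: score merges 667 nm emission and signal to noise over triplicate slides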
[11] = system: XIP peptide (Xip251-270) binding; experiment: small-molecule binders of XIP peptide, primary screen, biochemical, small-molecule microarray, fluorescence 635/667 nm, 0.1 µg/mL protein (AID 1182); conditions: fluorescent protein binding, 635 nm, higher = more signal, called active from +8 up or from −8 down
XIP peptide (Xip251-270) = experiment: small-molecule binders of XIP peptide, primary screen, biochemical, small-molecule microarray, fluorescence 635/667 nm, 0.5 µg/mL protein (AID 1183); conditions: small-molecule microarray binding, fluorescence 635 nm; higher = more signal
[12] = Plasmodium falciparum growth inhibition, primary screen, strain 3D7, DAPI fluorescence, 100 nL (AID 1184);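 also: parasites grown inside human red blood cells in medium with human serum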; conditions: P. falciparum 3D7 growth, 3 d, higher = more signal
[13] = molecular target: Homeobox protein Hox-A13 (Mus musculus) (UniProt Q62424); experiment: inhibitors of HoxA13-DNA binding, primary screen, biochemical, fluorescence polarization, labeled oligonucleotide (AID 1185); conditions: 15 min, higher = more signal, called active from +8 up or from −8 down
[14] = inhibitors of hydroxyurea-induced Chk1 phosphorylation, primary screen, imaging, HeLa, phospho-Chk1 antibody, percent positive cells (AID 1186); conditions: hydroxyurea-induced phospho-Chk1 immunofluorescence imaging, higher = more signal
[15] = inhibitors of hydroxyurea-induced Chk1 phosphorylation, primary screen, imaging, HeLa, phospho-Chk1 nuclear intensity (AID 1187); conditions: hydroxyurea-induced phospho-Chk1 immunofluorescence imaging, higher = more signal

Chain of E3 ubiquitin-protein ligase XIAP (Homo sapiens) (P98170 whole entry, looked up): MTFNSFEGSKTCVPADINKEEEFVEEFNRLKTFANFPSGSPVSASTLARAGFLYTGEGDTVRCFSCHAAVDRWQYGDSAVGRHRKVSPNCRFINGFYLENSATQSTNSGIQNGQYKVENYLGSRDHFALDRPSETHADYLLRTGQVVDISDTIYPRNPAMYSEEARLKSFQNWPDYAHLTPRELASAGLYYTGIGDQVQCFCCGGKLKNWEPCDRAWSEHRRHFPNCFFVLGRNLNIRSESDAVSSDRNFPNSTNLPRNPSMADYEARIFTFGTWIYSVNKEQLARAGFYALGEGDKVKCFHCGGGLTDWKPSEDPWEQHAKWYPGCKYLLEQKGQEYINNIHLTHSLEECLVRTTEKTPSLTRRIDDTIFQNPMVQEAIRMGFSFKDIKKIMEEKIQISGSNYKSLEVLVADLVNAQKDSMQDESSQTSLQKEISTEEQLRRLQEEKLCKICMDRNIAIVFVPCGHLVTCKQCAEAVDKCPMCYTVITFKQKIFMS
Chain of Homeobox protein Hox-A13 (Mus musculus) (Q62424 whole entry, looked up): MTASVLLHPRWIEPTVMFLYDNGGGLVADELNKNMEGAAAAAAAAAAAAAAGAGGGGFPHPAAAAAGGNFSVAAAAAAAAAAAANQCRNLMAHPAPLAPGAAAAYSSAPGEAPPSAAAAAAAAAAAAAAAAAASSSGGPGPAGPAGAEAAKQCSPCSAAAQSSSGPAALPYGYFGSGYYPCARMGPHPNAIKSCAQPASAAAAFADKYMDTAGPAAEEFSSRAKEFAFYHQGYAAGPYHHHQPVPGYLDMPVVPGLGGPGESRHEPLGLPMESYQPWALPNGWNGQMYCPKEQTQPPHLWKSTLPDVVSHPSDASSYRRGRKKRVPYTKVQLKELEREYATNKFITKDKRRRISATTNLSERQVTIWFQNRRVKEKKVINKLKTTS
Chain of Dihydroorotate dehydrogenase (quinone), mitochondrial (Plasmodium falciparum (isolate 3D7)) (Q08210 whole entry, looked up): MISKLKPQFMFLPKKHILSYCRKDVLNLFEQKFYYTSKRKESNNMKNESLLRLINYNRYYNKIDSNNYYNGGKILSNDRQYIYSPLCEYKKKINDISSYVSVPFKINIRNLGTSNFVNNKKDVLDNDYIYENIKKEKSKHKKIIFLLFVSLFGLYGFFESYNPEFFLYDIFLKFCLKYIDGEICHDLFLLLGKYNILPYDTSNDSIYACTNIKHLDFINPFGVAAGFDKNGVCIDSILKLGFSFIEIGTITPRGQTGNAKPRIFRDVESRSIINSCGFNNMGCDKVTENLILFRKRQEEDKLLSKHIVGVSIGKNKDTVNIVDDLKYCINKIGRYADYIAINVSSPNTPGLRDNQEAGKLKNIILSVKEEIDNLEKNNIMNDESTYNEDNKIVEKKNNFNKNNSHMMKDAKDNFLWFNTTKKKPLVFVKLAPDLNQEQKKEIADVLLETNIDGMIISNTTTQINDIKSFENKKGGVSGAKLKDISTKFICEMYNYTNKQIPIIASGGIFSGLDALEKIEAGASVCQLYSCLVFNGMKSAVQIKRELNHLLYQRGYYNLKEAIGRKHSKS

SMILES | z-score [1] | z-score [2] | z-score [3] | composite z-score [4] | z-score [5] | z-score [6] | z-score [7] | z-score [8] | z-score [9] | composite z-score [10] | composite z-score [11] | composite z-score (XIP peptide (Xip251-270)) | z-score [12] | z-score [13] | z-score [14] | z-score [15]
CC(C)c1ccc(NN2C(C(O)c3ccc(B(O)O)cc3)C=CC3C(=O)N(c4ccccc4)C(=O)C32)cc1 (stereo not drawn) | -1.18 | 0.278 (inactive) | -1.2 (inactive) | -0.388 (inactive) | 1.12 (inactive) | 0.728 (inactive) | -0.329 (inactive) | -0.543 (inactive) | -0.948 | -0.119 | 1.04 (inactive) | 0.665 | 0.101 | -4.18 (inactive) | -0.337 (inactive) | -0.659 (inactive)
COc1ccc(CCNC(=O)[C@@]2(C)c3ccccc3C(=O)N(C(C)C)[C@H]2c2ccc(CO)cc2)cc1 | -0.848 | -0.51 (inactive) | 0.0132 (inactive) | 0.12 (inactive) | -0.149 (inactive) | -0.54 (inactive) | -0.166 (inactive) | 0.0299 (inactive) | 0.332 | -0.252 | -0.15 (inactive) | 0.388 | -0.57 | -2.77 (inactive) | 0.0394 (inactive) | -0.33 (inactive)
CN(C)CCCC[C@@H]1NC(=O)[C@H]2C[C@@H](C(=O)NCCCCCCN)[C@@H](c3ccc(O)cc3)N2C1=O | -0.24 | -0.343 (inactive) | 0.696 (inactive) | -1.31 (inactive) | -0.338 (inactive) | 0.578 (inactive) | 0.332 (inactive) | 0.458 (inactive) | 0.683 | 0.121 | 1.38 (inactive) | 0.785 | -0.135 | -1.16 (inactive) | 0.323 (inactive) | 0.362 (inactive)
COc1ccc(-c2cc3c(c(-c4ccc(Oc5ccccc5)cc4)n2)[Si](C(C)C)(C(C)C)OC3)cn1 | -1.05 | 1.07 (inactive) | -0.29 (inactive) | 0.568 (inactive) | -0.0391 (inactive) | 1.24 (inactive) | -0.794 (inactive) | -0.973 (inactive) | -0.698 | -0.0326 | -0.0527 (inactive) | 0.0792 | -1.34 | -1.79 (inactive) | -0.265 (inactive) | 0.0655 (inactive)
CCCC[C@H]1OB(O)C[C@H]2C1=C(COC)C[C@H]1C(=O)N(C)C(=O)[C@H]12 | -0.627 | -1.56 (inactive) | -0.227 (inactive) | -0.682 (inactive) | 0.118 (inactive) | -1.11 (inactive) | -0.748 (inactive) | -0.595 (inactive) | -0.45 | 0.144 | -0.267 (inactive) | -0.0711 | 1.5 | -9 (active) | 0.534 (inactive) | 0.312 (inactive)
COCCOC(=O)N1C(=O)[C@@]2(c3cc(C#CC4(O)CCCCCC4)ccc31)[C@H](c1ccc(OCCO)cc1)N1[C@H](c3ccccc3)[C@H](c3ccccc3)OC(=O)[C@H]1[C@@H]2C(=O)N1CCN(c2ncccn2)CC1 | -0.0209 | 2.29 (inactive) | -0.549 (inactive) | -1.64 (inactive) | 2.57 (inactive) | 3.15 (inactive) | -0.534 (inactive) | -0.477 (inactive) | -0.305 | -0.0582 | 0.647 (inactive) | 0.61 | -2.06 | 0.253 (inactive) | -0.0615 (inactive) | 0.22 (inactive)
O=C1C[C@@](C(=O)NCCN2CCOCC2)(c2ccc([N+](=O)[O-])cc2)[C@@H](c2ccc(CO)cc2I)N1CC12CC3CC(CC(C3)C1)C2 | -5.11 | -12.9 (active) | -6.88 (inactive) | -0.227 (inactive) | 0.941 (inactive) | -21.4 (active) | -0.272 (inactive) | -0.305 (inactive) | -5.62 | -0.0095 | 0.634 (inactive) | 0.761 | -2.04 | -3.99 (inactive) | -0.894 (inactive) | -1.24 (inactive)
O=C(NCCO)C1=C[C@H](Oc2ccccc2I)[C@@H](O)[C@H](N(Cc2ccco2)C(=O)Cc2ccccc2)C1 | -1.23 | -0.279 (inactive) | -0.123 (inactive) | 1.06 (inactive) | -0.848 (inactive) | 0.552 (inactive) | -0.49 (inactive) | -0.666 (inactive) | -0.328 | -0.052 | 0.143 (inactive) | -1.13 | -1.32 | -2.48 (inactive) | 0.0831 (inactive) | 0.304 (inactive)
